From PubChem BioAssay
DT40 TDP1 no CPT: qHTS for Inhibitors of human tyrosyl-DNA phosphodiesterase 1 (TDP1): qHTS in cells in absence of CPT; DT40 Tdp1-/- hTDP1 cells, no CPT, ATP luminescence, 48 h; Potency, µM (top dose mostly 46.2 µM), inactives show at the highest dose activity change, negative = growth inhibition, usual class: inhibitors; actives 15% (n = 420,000); further: potency means the concentration at half of the fitted maximal effect; nearly all actives have a fitted effect of over 55% in size
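Chicken DT40 Tdp1-/- cells stably complemented with human TDP1 were seeded at 400 cells/well with DMSO in place of 20 nM camptothecin. After compound pinning, cells grew at least 48 hr at 37 °C; viability read by CellTiter-Glo luminescence.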
TDP1 cell CPT: growth inhibition of DT40 Tdp1-/-;hTDP1 cells with camptothecin (screen for TDP1 inhibitors); chicken DT40 Tdp1-/-;hTDP1 cells + 20 nM CPT, ATP luminescence, 48 h; Potency, µM (titrated, usually from 46.2 µM), without a hit: at the highest dose activity change, negative = growth inhibition, hits mostly inhibitors; actives 12% (n = 420,000); AID 686979; further: potency means the concentration at half of the fitted maximal effect; nearly all actives have a fitted effect of over 55% in size
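Cell growth measured by CellTiter-Glo luminescence after a minimum 48 h, 37 C compound exposure with 20 nM CPT in Tdp1-knockout DT40 cells stably expressing hTDP1, seeded 400/well; qHTS titration format.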
HT1080-NT tox: kills 2HG-producing HT-1080-NT fibrosarcoma cells; AID 686970; HT-1080-NT fibrosarcoma viability, CellTiter-Glo ATP luminescence, 48 h; Potency, µM (highest dose often 46.1 µM), for inactives: at the highest dose activity, negative = less viability, most hits filed as cytotoxic; actives 1.6% (n = 360,000);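 further: NT is the 2HG producing partner of a matched IDH1 knockdown line; potency means the concentration at half of the fitted maximal effect; 0% = DMSO-treated cells and -100% = media-only wells without cells; nearly all actives have a fitted effect of over 55% in size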
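Fibrosarcoma NT cells, 750 per well in 5% FBS RPMI, were exposed to compound for 48 hours. Viability: CellTiter-Glo luminescence.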
ELG1 DNA repair: ELG1-dependent DNA repair inhibition | HEK293T ELG1-luciferase reporter, luminescence, 16 h; DNA damage induced by 5-fluorouridine | Potency, µM (top dose mostly 46.1 µM), for the others: at the highest dose activity change, negative = inhibition, actives largely listed as inhibitors | actives 2.3% (n = 330,000) | AID 504467; further: potency means the concentration at half of the fitted maximal effect; nearly all actives have a fitted effect of over 55% in size
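Quantitative HTS, concentration-response format. 2,000 cells/well co-treated with 5-fluorouridine and compound, 16 hr in 5% CO2 at 37 °C; ONE-Glo luminescence read after 30 min.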
HT1080 IDH1KD tx: kills HT-1080 cells with IDH1 knockdown; Potency, µM (top dose mostly 46.1 µM), without a hit: at the highest dose activity, negative = toxicity, most hits filed as cytotoxic; HT-1080 IDH1 knockdown viability, ATP luminescence, 48 h; actives 2% (n = 360,000);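 further: potency means the concentration at half of the fitted maximal effect; 0% = DMSO wells and -100% = cell-free medium wells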
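Cytotoxicity counter-line: IDH1KD HT-1080, 48 h, CellTiter-Glo. Curves classed by r2, magnitude and activity.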
IL1B secr inh: blocks inflammasome-driven IL-1 beta release. activity change, % at 57.5 µM. AID 743279. actives 4.7% (n = 360,000). THP-1 LPS/ATP IL-1B secretion, AlphaLISA, 16 h; active compounds read low; in the data active means activity change below about -50%; inconclusive means mostly about -30% to -49%
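THP-1 cells pretreated 1 hr with compounds (up to 57.5 uM final), then stimulated with LPS (250 ng/mL final) plus ATP (1.25 mM final); secreted IL-1B measured by AlphaLISA after 16 hr, decreased signal indicating inhibition.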
* = called active by the depositor; i = inactive; u = inconclusive; x = no result shown; [ ] = another dose, or the depositor's remark. Only some compounds are listed: those with a hit (about 19% of all), similar ones and a draw of the others. Unless noted, the call rests on the fitted dose curve; in most records, active means well fitted curve in the direction sought with a large enough effect; inconclusive means small, poorly fitted or top-dose-only effect, or another doubt; inactive means no such curve, though single readings can be large; an effect the other way counts as inactive or inconclusive. Unless noted, on the % scale 0 is the no-effect control and ±100 the full control effect.

SMILES	DT40 TDP1 no CPT	TDP1 cell CPT	HT1080-NT tox	ELG1 DNA repair	HT1080 IDH1KD tx	IL1B secr inh
CSc1ccccc1NC(=O)Nc1cccc(Cl)c1	u	16µM*	7%	-29%	2%	-1
CCCCNC(=O)[C@@H]1CSC2c3ccccc3C(=O)N21 (stereo partly specified)	-9%	-12%	18%	3%	15%	-3
O=C(O)C1CCCN(S(=O)(=O)c2cccs2)C1 (stereo unspecified)	-1%	3%	2%	-5%	12%	-1
CC1(C(=O)NS(=O)(=O)c2ccc(Cl)s2)CCN1C(=O)c1ccccc1CCc1ccccc1 (stereo unspecified)	u	u	-22%	x	-23%	28
COc1cccc(CC2(CO)CCCN(Cc3c(C)cc(C)cc3-n3cccn3)C2)c1 (stereo unspecified)	15µM*	21µM*	u	-14%	u	-10
COc1ccc(-c2cc(C(F)(F)F)nc(S(=O)(=O)CCC(=O)N3CCOCC3)n2)cc1	12µM*	6.5µM*	3%	u	3%	-118*
CC1Cc2nc(SCC(=O)NCc3ccccc3)n(Cc3ccccc3)c(=O)c2S1 (stereo unspecified)	u	u	1%	12%	-3%	u
CCOc1ccc(/C=N/NC(=O)c2ccccc2Cl)cc1CN1CC2CC(C1)c1cccc(=O)n1C2 (stereo unspecified)	u	u	-28%	u	-19%	-4
Nc1cccn2c(-c3ccc(Cl)cc3)cnc12	18µM*	u	-4%	u	0%	-11
COc1cc(NC(=O)C2(C)CCN2C(=O)C(C)C)cc(OC)c1OC (stereo unspecified)	-1%	-5%	16%	x	u	49
COC(=O)c1nc2cc(C)ccn2c1F	2%	-10%	10%	u	3%	39
COc1cc(OC)cc(C(=O)Nc2cc(NC(=O)c3ccco3)ccc2OC)c1	18µM*	23µM*	-12%	21µM*	u	-23
Clc1ccc(-c2nc3cnccn3c2Nc2ccc3c(c2)OCO3)cc1	21µM*	u	-22%	-17%	-26%	64
O=C(Nc1ccc(F)cc1)N1CCN(CCc2ccccc2)CC1	-6%	-4%	6%	-3%	3%	-13
CCCc1c(C(=O)NNc2ccccc2OC)cnn1-c1ccccc1	-18%	-19%	-10%	8%	-9%	-52*
CC(Oc1ccc(F)cc1)C(=O)Nc1nc(-c2ccc(F)cc2)ns1 (stereo unspecified)	13µM*	u	x	x	x	x
O=C(NNC1=C(C(=O)C(F)(F)F)CCC1)c1ccc(Br)cc1	16µM*	u	u	u	10µM*	37
COc1ccc(NC(=O)C(=O)N2N=C(C(C)C)CC2(O)C(F)(F)F)cc1 (stereo unspecified)	5µM*	5.8µM*	u	-3%	8.9µM*	-12
CCC(=O)Nc1ccccc1C(=O)OCC(=O)c1cccc2ccccc12	-24%	u	11%	0%	8%	41
COc1ccc2[nH]c(=O)c(CN(Cc3ccco3)Cc3nnnn3Cc3ccccc3)cc2c1	16µM*	21µM*	-2%	0%	-4%	-8
Cc1ccc2[nH]cc(S(=O)(=O)c3ccc(C(C)C)cc3)c(=O)c2c1	-3%	3%	-8%	u	-12%	-3
Cn1ccnc1/C(=N\NC(=O)c1ccc(O)cc1)c1cccc([N+](=O)[O-])c1	-11%	-30%	4%	u	0%	-13
O=C(Nc1cc(Cl)ncn1)c1ccccc1	14%	18%	-1%	x	1%	-63*
CCCCCCCN(C(=O)CCl)c1cccc(C)c1	23µM*	u	-18%	-1%	u	-105*
CC(NC(=O)Nc1cccc(Cl)c1)C(c1cccs1)N1CCCC1 (stereo unspecified)	u	-5%	-5%	-14%	-1%	-54*
SMILES	DT40 TDP1 no CPT	TDP1 cell CPT	HT1080-NT tox	ELG1 DNA repair	HT1080 IDH1KD tx	IL1B secr inh
CCc1c(C)nc(N2CCN(c3ccccc3F)CC2)[nH]c1=O	23µM*	u	13%	5%	16%	-3
CCCCCCCn1c2c(c(=N)c3c1CCC3)CCCC2	0.33µM*	0.41µM*	9.2µM*	u	7.3µM*	-27
Cc1cc(C)c(OCCN2CCOCC2)c(Cl)c1	1%	-26%	3%	9%	2%	18
CCCN1C/C(=C/c2ccc3c(c2)OCO3)C(=O)/C(=C/c2ccc3c(c2)OCO3)C1	13µM*	15µM*	u	23µM*	u	1
Cc1ccc(S(=O)(=O)N(C)Cc2ccccc2)cc1C(=O)N1CCCCC1	u	15µM*	-19%	u	-14%	0
O=C1CN(C(=O)c2ccccc2)c2ccccc2N1	-2%	-1%	6%	18%	5%	-7
CS(=O)(=O)c1ccc(C(=O)OCc2nnc(-c3ccccc3)o2)cc1[N+](=O)[O-]	10µM*	3.7µM*	7.3µM*	26%	4.1µM*	-70*
C#CCN(C(=O)c1cc(COc2ccc(C)c(C)c2)on1)C1CCCCC1	23µM*	u	-1%	-8%	2%	i
Cc1ccc(CC(=O)N(C)CC(=O)Nc2ccc(N3CCOCC3)cc2)cc1C	-20%	13µM*	-2%	u	3%	2
O=C1C=C(Nc2ccccc2C(=O)O)c2ccccc2C1=O	u	u	u	26µM*	18µM*	47
CC(=O)Nc1ccc2c(c1)nc(CCN1CCN(c3ccccn3)CC1)n2C	-2%	3%	6%	1%	9%	-21
O=C(NC1CC1)c1cccc(NC(=O)C2CCC2)c1	4%	6%	1%	x	14%	7
Cc1nc2ccc(S(=O)(=O)Nc3ccccc3C)cc2s1	18µM*	u	u	u	u	12
Cc1ccc(C(=O)O)cc1NS(=O)(=O)c1ccc2ccccc2c1	0%	7%	19%	17%	19%	34
O=C(NC(=S)Nc1ccc(N2CCCCC2)cc1)c1ccc2c(c1)OCCO2	16µM*	u	0%	u	u	0
CC(=O)Nc1ccc(NC(=O)C(Cc2ccccc2)N2Cc3ccccc3C2=O)cc1 (stereo unspecified)	-9%	-10%	x	x	x	x
